Measurements as given in PubChem BioAssay (EPA / NIEHS).
Several values for one entry are separate records, joined by “and”; a condition that tells them apart may be missing. Identical values can stand only once. Results filed as inconclusive are left out. Activity calls are given as the source filed them. Rule for the calls, unless noted: active = hit-call score of the fitted dose curve at least 0.9, where 1 is the maximum; inactive = score below 0.9.

Assays:
CD40, CD40 (gene 958) = test: BSK_SAg_CD40: BioMAP Diversity Plus: SAg Assay for CD40 Biomarker Activity (AID 2283088); conditions: primary human HUVEC with PBMC; actives raise or lower the signal
Procedure, shortened: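 HUVEC/PBMC co-culture, 24 h post-dose; CD40 by ELISA, fluorescence intensity; bidirectional fit vs DMSO negative control.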

CD69, CD69 (gene 969) = test: BSK_SAg_CD69: BioMAP Diversity Plus: SAg Assay for CD69 Biomarker Activity (AID 2283089); conditions: primary human HUVEC with PBMC; actives raise or lower the signal;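 for AC50: cell surface CD69 protein quantified by ELISA with fluorescence detection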
Procedure, shortened: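 Endothelial/PBMC co-culture; chemical added; 24 h incubation; CD69 ELISA with fluorescence detection; bidirectional fit vs DMSO.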

[1] = read-out: Monocyte Chemoattractant Protein-1 (MCP1), CCL2 (gene 6347); test: BSK_SAg_MCP1: BioMAP Diversity Plus: SAg Assay for Monocyte Chemoattractant Protein-1 (MCP1) Biomarker Activity (AID 2283090); conditions: primary human HUVEC with PBMC; actives raise or lower the signal
Procedure, shortened: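 MCP-1 levels in the endothelial–PBMC SAg co-culture were quantified by ELISA at 24 h post-dosing; both increases and decreases versus DMSO scored. Cytotoxicity monitored by SRB total protein in parallel cultures.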

[2] = read-out: E-selectin (Homo sapiens) (UniProt P16581); test: BSK_SAg_Eselectin: BioMAP Diversity Plus: SAg Assay for Eselectin Biomarker Activity (AID 2283091); conditions: primary human HUVEC with PBMC; actives raise or lower the signal
Procedure, shortened: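 E-selectin ELISA readout at 24 h post-dosing in human umbilical vein endothelial cell/PBMC co-culture; gain or loss of signal fitted relative to DMSO baseline.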

[3] = read-out: Monokine induced gamma interferon (MIG), CXCL9 (gene 4283); test: BSK_SAg_MIG: BioMAP Diversity Plus: SAg Assay for Monokine induced gamma interferon (MIG) Biomarker Activity (AID 2283092); conditions: primary human HUVEC with PBMC; actives raise or lower the signal
Procedure, shortened: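 Measures CXCL9 protein by ELISA in a human vascular primary-cell co-culture (umbilical vein endothelium with PBMC) 24 h after chemical addition. Activity is scored up or down from the DMSO control.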

[4] = BSK_SAg_PBMCCytotoxicity: PBMC Cytotoxicity Assessment in the BioMAP Diversity Plus: SAg Assay (AID 2283093); conditions: primary human HUVEC with PBMC;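 note: PBMC viability measured as Alamar Blue reduction fluorescence at 546/580 nm; fitted both ways against DMSO so a hit may be loss or gain of signal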;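 for AC50: PBMC superantigen activated with SEB plus TSST-1 one hour after compound addition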
Procedure, shortened: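 Human umbilical vein endothelial cells co-cultured with PBMC; PBMC (75,000/well) pre-treated with compound 1 h, then activated with SEB and TSST-1 (20 ng/mL final each) for 90 h. Alamar Blue added 6 h, fluorescence 546/580 nm; bidirectional fit versus DMSO.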

[5] = read-out: Interleukin-8 (IL8), CXCL8 (gene 3576); test: BSK_SAg_IL8: BioMAP Diversity Plus: SAg Assay for Interleukin-8 (IL8) Biomarker Activity (AID 2283094); conditions: primary human HUVEC with PBMC; actives raise or lower the signal
Procedure, shortened: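 ELISA read-out of IL-8 in a primary human vascular co-culture (umbilical vein endothelium plus PBMC), taken 24 h after compound addition. Values derive from bidirectional fits against DMSO negative controls.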

[6] = BSK_SAg_Proliferation: Cell Proliferation Assessment in the BioMAP Diversity Plus: SAg Assay (AID 2283095); conditions: primary human HUVEC with PBMC;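 note: relative cell number as total protein by SRB absorbance in sub-confluent culture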
Procedure, shortened: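 Cells (endothelium plus PBMC, human primary) were dosed with chemical, cultured 96 h, fixed in 10% TCA and stained with 0.1% SRB. Absorbance at 560 nm gave relative protein, fitted bidirectionally relative to DMSO.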

[7] = BSK_SAg_SRB: Viability Assessment in the BioMAP Diversity Plus: SAg Assay (AID 2283096); conditions: primary human HUVEC with PBMC;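 note: cells read one day after compound addition; hits may be either gain or loss of signal compared with DMSO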
Procedure, shortened: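 Endothelial/PBMC primary human co-culture; compound 24 h; fix 10% TCA, stain 0.1% SRB, A560; protein content as cytotoxicity proxy; bidirectional curve fit, DMSO = baseline.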

[8] = biological target: Cytochrome P450 2C18 (Homo sapiens) (UniProt P33260); test: NVS_ADME_hCYP2C18: NovaScreen (NVS) CYP450-related Enzyme Activity (ADME) Assay for human CYP2C18 (AID 2283103)
Chain of Cytochrome P450 2C18 (Homo sapiens) (P33260 whole entry, looked up): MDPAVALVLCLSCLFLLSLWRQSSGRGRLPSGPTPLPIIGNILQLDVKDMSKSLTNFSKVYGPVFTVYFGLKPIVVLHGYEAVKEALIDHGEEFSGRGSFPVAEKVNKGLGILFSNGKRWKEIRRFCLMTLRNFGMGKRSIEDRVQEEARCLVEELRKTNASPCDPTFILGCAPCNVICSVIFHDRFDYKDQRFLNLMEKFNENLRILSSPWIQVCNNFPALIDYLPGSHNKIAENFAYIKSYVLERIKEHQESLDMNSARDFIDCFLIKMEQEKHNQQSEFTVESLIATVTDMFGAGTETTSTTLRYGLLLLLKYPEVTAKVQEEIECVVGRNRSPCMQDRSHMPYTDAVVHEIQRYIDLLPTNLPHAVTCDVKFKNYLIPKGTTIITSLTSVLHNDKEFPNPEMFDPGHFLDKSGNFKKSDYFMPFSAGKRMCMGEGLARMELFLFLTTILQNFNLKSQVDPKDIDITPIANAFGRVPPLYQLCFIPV
Procedure, shortened: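 Cell-free recombinant human CYP2C18 with fluorogenic substrate; fluorescence intensity read 0.5 h after dosing. Single-point screen at 10 uM in duplicate, then concentration-response up to 20 uM; loss of signal fitted against acetonitrile baseline.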

[9] = biological target: human CYP19A1, CYP19A1 (gene 1588) (UniProt P11511); test: NVS_ADME_hCYP19A1: NovaScreen (NVS) CYP450-related Enzyme Activity (ADME) Assay for human CYP19A1 (AID 2283098; active = hit-call score of the fitted dose curve at least 0.9, where 1 is the maximum;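 for AC50: potency for inhibitors seen as loss of fluorescent enzyme signal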)
Chain of human CYP19A1, CYP19A1 (gene 1588) (P11511 whole entry, looked up): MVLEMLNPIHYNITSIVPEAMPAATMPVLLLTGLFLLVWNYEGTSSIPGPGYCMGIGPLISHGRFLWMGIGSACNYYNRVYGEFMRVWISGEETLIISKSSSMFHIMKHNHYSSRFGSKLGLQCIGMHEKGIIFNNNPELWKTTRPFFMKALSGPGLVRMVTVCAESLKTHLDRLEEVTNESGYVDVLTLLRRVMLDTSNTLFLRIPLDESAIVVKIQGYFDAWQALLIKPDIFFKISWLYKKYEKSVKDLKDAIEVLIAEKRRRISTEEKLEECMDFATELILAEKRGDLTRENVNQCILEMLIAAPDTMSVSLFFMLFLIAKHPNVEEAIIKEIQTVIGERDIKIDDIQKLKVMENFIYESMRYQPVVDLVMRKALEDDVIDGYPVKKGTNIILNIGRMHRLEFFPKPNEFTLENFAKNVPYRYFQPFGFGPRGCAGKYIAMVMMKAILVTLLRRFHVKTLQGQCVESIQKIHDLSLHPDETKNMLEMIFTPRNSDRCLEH
Procedure, shortened: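 Cell-free enzyme assay with recombinant protein and a specific fluorogenic substrate, read by fluorescence intensity 0.5 h after dosing. Primary screen ran in duplicate at 10 uM; actives were retested in concentration series. Loss of signal versus acetonitrile baseline.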

[10] = biological target: human CYP1A1, CYP1A1 (gene 1543) (UniProt P04798); test: NVS_ADME_hCYP1A1: NovaScreen (NVS) CYP450-related Enzyme Activity (ADME) Assay for human CYP1A1 (AID 2283100; active = hit-call score of the fitted dose curve at least 0.9, where 1 is the maximum)
Chain of human CYP1A1, CYP1A1 (gene 1543) (P04798 whole entry, looked up): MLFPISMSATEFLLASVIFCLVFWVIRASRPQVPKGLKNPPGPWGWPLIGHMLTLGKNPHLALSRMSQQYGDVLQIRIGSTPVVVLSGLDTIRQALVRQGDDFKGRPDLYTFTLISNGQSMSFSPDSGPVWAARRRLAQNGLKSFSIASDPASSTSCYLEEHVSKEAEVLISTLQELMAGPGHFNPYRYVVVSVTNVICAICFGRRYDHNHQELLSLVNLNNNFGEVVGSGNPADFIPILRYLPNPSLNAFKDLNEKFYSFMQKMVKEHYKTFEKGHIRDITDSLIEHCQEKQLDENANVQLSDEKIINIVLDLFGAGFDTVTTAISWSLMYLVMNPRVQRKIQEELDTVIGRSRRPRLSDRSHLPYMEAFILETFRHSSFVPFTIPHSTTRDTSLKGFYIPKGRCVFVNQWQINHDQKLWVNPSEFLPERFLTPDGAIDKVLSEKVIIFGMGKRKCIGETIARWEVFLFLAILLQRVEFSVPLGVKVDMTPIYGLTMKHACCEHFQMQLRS
Procedure, shortened: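 Read-out: fluorescence intensity from enzymatic turnover of substrate by recombinant CYP1A1, loss of signal indicating inhibition. Incubation 1 h post-dose. Primary single-point 10 uM in duplicate; actives rerun singly with top concentration 20 uM.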

[11] = biological target: human CYP2C9, CYP2C9 (gene 1559) (UniProt P11712); test: NVS_ADME_hCYP2C9: NovaScreen (NVS) CYP450-related Enzyme Activity (ADME) Assay for human CYP2C9 (AID 2283108; active = hit-call score of the fitted dose curve at least 0.9, where 1 is the maximum)
Chain of human CYP2C9, CYP2C9 (gene 1559) (P11712 whole entry, looked up): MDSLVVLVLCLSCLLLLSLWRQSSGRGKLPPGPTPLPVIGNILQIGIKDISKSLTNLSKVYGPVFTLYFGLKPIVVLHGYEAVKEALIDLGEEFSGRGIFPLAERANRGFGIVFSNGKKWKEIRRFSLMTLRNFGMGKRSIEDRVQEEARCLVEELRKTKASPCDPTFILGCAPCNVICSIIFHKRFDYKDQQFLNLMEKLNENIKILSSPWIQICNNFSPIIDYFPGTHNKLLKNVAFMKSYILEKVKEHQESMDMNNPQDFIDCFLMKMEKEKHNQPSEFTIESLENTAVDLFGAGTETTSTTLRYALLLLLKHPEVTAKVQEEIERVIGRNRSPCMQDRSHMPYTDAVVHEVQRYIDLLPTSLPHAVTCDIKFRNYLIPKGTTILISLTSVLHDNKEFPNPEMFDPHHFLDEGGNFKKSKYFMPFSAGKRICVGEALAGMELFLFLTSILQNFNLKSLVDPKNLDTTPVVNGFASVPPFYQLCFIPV
Procedure, shortened: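 Cell-free assay of recombinant human CYP2C9 produced in Sf9 cells, with enzyme activity read by fluorescence intensity 0.75 h after compound addition. Loss of signal versus an acetonitrile negative control indicates inhibition. Primary screen used 10 uM in duplicate; actives were retested in concentration series.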

[12] = biological target: Cytochrome P450 3A4 (Homo sapiens) (UniProt P08684); test: NVS_ADME_hCYP3A4: NovaScreen (NVS) CYP450-related Enzyme Activity (ADME) Assay for human CYP3A4 (AID 2283110; active = hit-call score of the fitted dose curve at least 0.9, where 1 is the maximum)
Chain of Cytochrome P450 3A4 (Homo sapiens) (P08684 whole entry, looked up): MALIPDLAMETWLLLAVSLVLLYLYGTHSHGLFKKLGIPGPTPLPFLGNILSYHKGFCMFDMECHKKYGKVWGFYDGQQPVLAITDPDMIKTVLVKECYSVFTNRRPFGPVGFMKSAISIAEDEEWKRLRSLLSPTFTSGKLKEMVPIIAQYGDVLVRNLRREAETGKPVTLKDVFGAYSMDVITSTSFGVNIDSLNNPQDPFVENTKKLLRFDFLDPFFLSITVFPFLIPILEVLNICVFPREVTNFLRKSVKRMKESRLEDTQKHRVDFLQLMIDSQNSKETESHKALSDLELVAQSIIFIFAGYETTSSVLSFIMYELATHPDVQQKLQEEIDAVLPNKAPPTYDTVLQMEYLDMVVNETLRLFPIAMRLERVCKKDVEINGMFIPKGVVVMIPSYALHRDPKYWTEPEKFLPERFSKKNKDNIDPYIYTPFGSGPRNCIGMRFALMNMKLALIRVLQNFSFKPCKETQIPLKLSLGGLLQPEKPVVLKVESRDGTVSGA
Procedure, shortened: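 Cell-free assay using insect-cell-expressed human CYP3A4 with a fluorogenic substrate; fluorescence intensity was read 0.33 hour after dosing. Loss of signal relative to acetonitrile vehicle indicated inhibition. Primary single-concentration screen at 10 uM, in duplicate, then concentration series.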

Measured: AC50

Chain of E-selectin (Homo sapiens) (P16581 whole entry, looked up): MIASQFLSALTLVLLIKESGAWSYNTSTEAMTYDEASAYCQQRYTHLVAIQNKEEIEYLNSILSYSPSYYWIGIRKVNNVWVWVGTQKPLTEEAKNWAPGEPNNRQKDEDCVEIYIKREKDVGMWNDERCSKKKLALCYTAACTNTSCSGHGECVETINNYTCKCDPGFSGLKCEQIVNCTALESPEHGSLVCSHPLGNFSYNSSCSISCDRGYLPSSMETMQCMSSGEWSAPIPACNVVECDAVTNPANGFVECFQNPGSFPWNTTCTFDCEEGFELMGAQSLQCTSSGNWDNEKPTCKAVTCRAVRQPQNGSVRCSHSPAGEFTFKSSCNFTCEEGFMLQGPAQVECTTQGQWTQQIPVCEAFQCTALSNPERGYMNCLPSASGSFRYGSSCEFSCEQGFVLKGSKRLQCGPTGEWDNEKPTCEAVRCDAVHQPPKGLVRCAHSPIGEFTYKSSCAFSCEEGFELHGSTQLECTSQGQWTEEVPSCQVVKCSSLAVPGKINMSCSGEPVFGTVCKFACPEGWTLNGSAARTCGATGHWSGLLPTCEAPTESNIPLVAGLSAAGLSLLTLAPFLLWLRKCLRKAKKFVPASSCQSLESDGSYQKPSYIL

Cc1cnc(C2=NC(C)(C(C)C)C(=O)N2)c(C(=O)O)c1 (stereo not drawn)
not listed: [8] | [9] | [10] | [11] | [12]
inactive: all other assays above

C=C(C)CN(CC)c1c([N+](=O)[O-])cc(C(F)(F)F)cc1[N+](=O)[O-]
inactive: CD40, CD40 (gene 958) | CD69, CD69 (gene 969) | [1] | [3] | [5]
active: [2] 33.7 µM | [4] 30.8 µM | [6] 28.8 µM | [7] 15.2 µM

CCC(C)n1c(=O)[nH]c(C)c(Br)c1=O (stereo not drawn)
not listed: [8] | [9] | [10] | [11] | [12]
inactive: all other assays above

COCC(C)N(C(=O)CCl)c1c(C)csc1C (stereo not drawn)
active: [2] 10.7 µM
not listed: [8] | [9] | [10] | [11] | [12]
inactive: all other assays above

CC(C)Nc1nc(Cl)nc(NC(C)C)n1
active: [2] 4.2 µM
not listed: [8] | [9] | [10] | [11] | [12]
inactive: all other assays above

Nc1c(Cl)c(Cl)nc(C(=O)O)c1Cl
not listed: [8] | [9] | [10] | [11] | [12]
inactive: all other assays above

CC(C)N1C(=O)N(c2ccccc2)CSC1=NC(C)(C)C
active: CD40, CD40 (gene 958) 33.4 µM | CD69, CD69 (gene 969) 30.3 µM | [1] 34.5 µM | [2] 27.3 µM | [3] 38.8 µM | [4] 32.2 µM | [5] 26.3 µM | [6] 27.4 µM | [7] 27.8 µM | [8] 8.79 µM

Cc1c(COC(=O)[C@@H]2[C@H](/C=C(\Cl)C(F)(F)F)C2(C)C)cccc1-c1ccccc1
inactive: [1] | [3] | [4] | [9]
active: CD40, CD40 (gene 958) 16.5 µM | CD69, CD69 (gene 969) 5.92 µM | [2] 10.3 µM | [5] 9.35 µM | [6] 14.1 µM | [7] 9.26 µM

CCOC(=O)C(C)OC(=O)c1cc(Oc2ccc(C(F)(F)F)cc2Cl)ccc1[N+](=O)[O-] (stereo not drawn)
inactive: [1] | [3] | [4] | [5] | [9]
active: CD40, CD40 (gene 958) 3.97 µM | CD69, CD69 (gene 969) 12.8 µM | [2] 10 µM | [6] 30.9 µM | [7] 14 µM

CC(C)(C)C(=O)C(Oc1ccc(Cl)cc1)n1cncn1 (stereo not drawn)
active: [9] 2.38 µM | [10] 1.62 µM | [8] 8.28 µM | [11] 6.98 µM and 4.65 µM | [12] 5.81 µM
inactive: all other assays above
